# Data from PubChem BioAssay AID485346 (Sanford-Burnham Center for Chemical Genomics, 2010).
# Hit rate of the full screen: of about 330,000 compounds, about 10,000 (3%) were called active. Only a selection was taken, and actives are over-represented in it overall. Unmarked numbers belong to inactive results.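 The calls were made as follows: active = inhibition of at least 50% at 8 µM in the primary screen; inactive = the rest.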
# Target: Protein Mdm4 (Homo sapiens) + E3 ubiquitin-protein ligase Mdm2 (Homo sapiens) (UniProt O15151+Q00987)
# Experiment: disruptors of Mdm2/MdmX RING complex – cell-based, luminescence, split luciferase, SaOS-2, uHTS, primary screen (AID 485346)
# Conditions: SaOS-2 split-luciferase Mdm2/MdmX complementation, at 8 µM, hits give high values
# Sequence of Protein Mdm4 (Homo sapiens) + E3 ubiquitin-protein ligase Mdm2 (Homo sapiens) (O15151 whole entry, looked up): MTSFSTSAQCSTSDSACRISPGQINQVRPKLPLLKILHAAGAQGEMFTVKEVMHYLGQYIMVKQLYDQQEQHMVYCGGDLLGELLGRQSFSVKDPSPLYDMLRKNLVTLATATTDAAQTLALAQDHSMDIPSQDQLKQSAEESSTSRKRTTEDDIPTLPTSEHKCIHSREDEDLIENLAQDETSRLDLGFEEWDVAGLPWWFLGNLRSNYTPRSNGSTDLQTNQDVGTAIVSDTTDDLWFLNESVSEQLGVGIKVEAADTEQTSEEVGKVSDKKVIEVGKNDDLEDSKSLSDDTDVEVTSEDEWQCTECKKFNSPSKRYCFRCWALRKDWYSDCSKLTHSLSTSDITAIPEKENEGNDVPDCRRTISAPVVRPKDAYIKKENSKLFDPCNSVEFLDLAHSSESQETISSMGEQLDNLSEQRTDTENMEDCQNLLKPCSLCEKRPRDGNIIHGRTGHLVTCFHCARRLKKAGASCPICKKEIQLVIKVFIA
# Sequence of Protein Mdm4 (Homo sapiens) + E3 ubiquitin-protein ligase Mdm2 (Homo sapiens) (Q00987 whole entry, looked up): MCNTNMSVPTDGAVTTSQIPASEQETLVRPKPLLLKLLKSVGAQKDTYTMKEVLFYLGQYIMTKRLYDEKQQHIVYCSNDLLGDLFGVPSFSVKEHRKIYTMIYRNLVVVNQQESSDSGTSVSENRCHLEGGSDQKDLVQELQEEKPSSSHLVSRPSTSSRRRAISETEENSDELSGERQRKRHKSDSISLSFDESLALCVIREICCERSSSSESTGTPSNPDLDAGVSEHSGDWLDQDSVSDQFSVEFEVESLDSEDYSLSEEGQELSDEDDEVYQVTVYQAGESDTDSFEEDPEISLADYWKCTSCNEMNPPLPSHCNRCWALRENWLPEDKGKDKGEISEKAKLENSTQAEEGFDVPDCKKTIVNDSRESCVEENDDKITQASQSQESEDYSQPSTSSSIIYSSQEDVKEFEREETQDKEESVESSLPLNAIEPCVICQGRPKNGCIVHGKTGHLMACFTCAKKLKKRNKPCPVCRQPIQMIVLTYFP
row,Structure (SMILES),inhibition
1,COC(=O)C1=C(Nc2ccc(C)cc2)C=C(C)C(C(=O)OC)C1c1ccc(F)cc1 (stereo unspecified),50.9% (active)
2,Cc1cc(C)c(NC(=O)C[N+](C)(C)CC(O)COc2cccc3ccccc23)c(C)c1 (stereo unspecified),12.6%
3,CCc1ccc(NC(=O)c2ccc(Cn3cc([N+](=O)[O-])cn3)cc2)cc1,7.69%
4,O=C(NNC1CC(=O)N(c2cccc(Cl)c2)C1=O)c1cccnc1 (stereo unspecified),14.9%
5,Nc1cccc(CCc2nc3ccccc3[nH]2)c1,-30.8%
6,COc1cc(/C=C2/SC(=S)N(Cc3ccccc3)C2=O)cc(OC)c1O,11.8%
7,O=C(c1ccc(Cl)cc1)N1N=C(c2ccccn2)CC1(O)C(F)(F)F (stereo unspecified),53% (active)
8,O=C(CN1C(=O)NC(Cc2c[nH]c3ccccc23)C1=O)Nc1ccccc1C(F)(F)F (stereo unspecified),-9.67%
9,COc1ccc(-c2cn3ccc(C)cc3n2)cc1,33.6%
10,Cc1ccccc1-c1ccc(Nc2ccc(C(=O)N3CCOCC3)cc2)nn1,0.851%
11,CCN(CC)S(=O)(=O)c1cc(C(=O)Nc2cc(S(=O)(=O)N3CCOCC3)ccc2N2CCCC2)ccc1F,26.3%
12,O=C(O)CCCN1C(=O)c2ccccc2Sc2ncccc21,-8.61%
13,FC(F)(F)c1nnc2c3ccccc3c(Cl)nn12,64.4% (active)
14,COc1ccccc1C(=O)NC(=S)NC12CC3CC(CC(C3)C1)C2,63.6% (active)
15,COc1ccc(CNS(=O)(=O)c2cc3c4c(c2)CCN4C(=O)CC3)cc1,-14.5%
16,COc1cc(C(=O)Nc2cc(C(F)(F)F)ccc2N2CCOCC2)ccc1O,15.4%
17,O=C(CN(c1cccc(Cl)c1)S(=O)(=O)c1ccccc1)NN=C1CCCC1,-14%
18,CC(=O)NNc1cc(=O)c2c(=O)n(C)c(=O)n(C)c2[nH]1,-7.44%
19,Cc1ccc(CN2CC(C(=O)N3CCN(S(=O)(=O)c4ccccc4)CC3)CC2=O)cc1 (stereo unspecified),-7.06%
20,O=C(CN1CCCCC1)NC(=O)Nc1ccccc1F,12.7%
21,O=C1NC[C@@H](c2ccccc2)OC(=O)[C@H](Cc2ccc(F)cc2)CC/C=C/C[C@H]1CC(=O)N(CCO)Cc1ccccc1,59.7% (active)
22,COc1ccc(OC)c(S(=O)(=O)n2c([N+](=O)[O-])cnc2C)c1,22.7%

row,Structure (SMILES),inhibition
1,Cc1ccc(S(=O)(=O)NCCC(=O)OCC(=O)N(C)c2ccccc2)cc1,-1.91%
2,COc1ccccc1C1=CC(=O)C[C@H](c2ccc(F)cc2)C1,-0.761%
3,CCOC(=O)/C=C/C(=O)OCC(=O)NC(c1ccccc1)c1ccccc1,69.4% (active)
4,CC1CCCN(C(=O)CN2C(=O)c3ccccc3S2(=O)=O)C1 (stereo unspecified),3.88%
5,CC1(C)S[C@@H]2[C@H](NC(=O)COc3ccccc3)C(=O)N2C1C(=O)OCc1ccccc1 (stereo partly specified),-0.93%
6,COc1ccccc1-n1nnnc1S(=O)(=O)Cc1ccc(Cl)cc1,99.3% (active)
7,C[C@@H](C(=O)N1CCNCC1)n1cc(CCC(=O)O)nn1,3.92%
8,O=C(NNC(=O)c1cc(-c2ccccc2Cl)nc2ccccc12)c1csc(N2CCOCC2)n1,-34.1%
9,O=C(Nc1cccc(Br)c1)c1ccc2snnc2c1,-3.74%
10,COc1ccc(-c2sc3ccccc3c2-c2ccc(OCCN3CCOCC3)cc2)cc1,28.3%
11,CC(=O)c1c(C)[nH]c(C(=O)OCC(=O)Nc2c(C)n(C)n(-c3ccccc3)c2=O)c1C,11.3%
12,O=C(O)CCn1c(O)c(C=C2N=c3ccccc3=N2)sc1=S,-11%
13,CCOc1ccc(NC(=O)CN(C)C(=O)Cc2sc(C)nc2-c2ccc(F)cc2)cc1OCC,10.8%
14,CC(=O)OCCC(C)C,9.67%
15,CCOc1ccc(N/C=C/C(=O)c2cc(OC)c(OC)c(OC)c2)cc1,28.5%
16,Cc1cc(C)nc(/N=C2\NC(=O)CC(C(=O)O)N2c2ccc(Cl)cc2Cl)n1 (stereo unspecified),3.8%
17,O=C(COC(=O)/C=C/c1ccc(Br)o1)Nc1cccc(S(=O)(=O)N2CCOCC2)c1,26.4%
18,CN(C)S(=O)(=O)c1ccc(C(=O)NCCN=C2NS(=O)(=O)c3ccccc32)cc1,7.98%
19,C/C(CC(=O)Nc1ccc(N(C)C)cc1)=N\NC(=O)c1ccccc1F,11.6%
20,NNC(=O)c1nnn(-c2nonc2N)c1CN1CCCC1,4.39%
21,Cc1cc(C)n2nc(C(=O)Nc3cccc(S(=O)(=O)N4CCOCC4)c3)nc2n1,7.78%
22,COC(=O)C1CCN(C(=O)NC2CC(=O)N(c3ccc4c(c3)OCCO4)C2)CC1 (stereo unspecified),-29.9%

row,Structure (SMILES),inhibition
1,Nc1ccc(C(=O)N2CCN(S(=O)(=O)c3ccc(Cl)cc3)CC2)cc1[N+](=O)[O-],18.3%
2,CN(C)c1nc(Nc2ccc(Cl)c(Cl)c2)nc(N(C)C)n1,-14.8%
3,Cc1nnc2n1N=C(c1ccccc1)CS2,17.5%
4,COc1ccc(-n2nc3c(N4CCC(C(=O)NCc5ccccc5)CC4)nnc(C)c3c2C)cc1,40.9%
5,O=C(N[C@@H](Cc1ccccc1)C(=O)OCc1ccccc1)c1nc[nH]c1C(=O)NC1CCNCC1,20.5%
6,O=C(CNC1CCCCC1)NCC1(c2ccccc2)CCCC1,2.11%
7,O=C(NNc1c2ccccc2nc2ccccc12)c1cc2ccccc2cc1O,35.2%
8,COCCN1C(=O)N[C@@H](c2ccccc2)C(C(=O)OC)=C1C,-16.5%
9,CN(C)CCNC(=O)/C(=C/c1cccc([N+](=O)[O-])c1)NC(=O)c1ccccc1,-8%
10,O=C(Nc1ccc(-c2csc(Nc3cccc(C(F)(F)F)c3)n2)cc1)c1cccc(C(F)(F)F)c1,69.4% (active)
11,COC(=O)c1ccc(C2CC(=O)Nc3cc(OC)c(OC)cc32)cc1 (stereo unspecified),7.38%
12,COc1ccccc1C(=O)Nc1ccc(C)c(S(=O)(=O)N2CCCCC2)c1,15%
13,COc1ccc(Oc2cn[nH]c2-c2ccc(OC)cc2O)cc1,14.4%
14,CSc1nc(-c2ccccc2)nc(C(Cl)Cl)n1,101% (active)
15,CC(NC(=O)Nc1ccccc1)C(c1cccs1)N1CCN(c2ccccc2)CC1 (stereo unspecified),58.6% (active)
16,O=C1C=C(c2cc(C(F)(F)F)cc(C(F)(F)F)c2)C[C@@H](c2ccc3c(c2)OCO3)C1,15.2%
17,COCCNC(=O)c1ccc(S(=O)(=O)c2ccc(Cl)cc2)c(NC(C)=O)c1,14.7%
18,CC(C)Oc1ccc(CCC(=O)NNC(=S)NCc2ccccc2)cc1,-12.8%
19,NC(=O)c1sc2nc3c(c(-c4ccccc4)c2c1N)CCC3,57.3% (active)
20,COc1cc2c(cc1OC)C(C)N(S(=O)(=O)c1cnc(Cl)c(Cl)c1)CC2 (stereo unspecified),80.7% (active)
21,CSc1ccc(NC(=O)N2CC(C)OC(C)C2)cc1 (stereo unspecified),15%
22,O=C(CCCn1c(=O)[nH]c2cc(Cl)ccc2c1=O)NCCN1CCN(c2ccccc2)CC1,9.17%

row,Structure (SMILES),inhibition
1,COc1ccc(CNc2ncnc3ccccc23)cc1,21.5%
2,CC(C)c1nccn1S(=O)(=O)c1cc([N+](=O)[O-])ccc1Cl,25.4%
3,COc1ccc(CC(=O)N[C@@H]2c3cc(OC)c(OC)cc3C[C@H]2OCc2ccccc2)cc1,38.6%
4,CNC[C@H](CC1CCCCC1)NC[C@H](NCCC1CCCC1)[C@H](C)O,99.7% (active)
5,Cc1ccc(C(=O)NCC(=O)O)s1,14%
6,O=S(=O)(Nc1cccc(-c2ccc(N3CCOCC3)nn2)c1)c1ccc(Cl)c(Cl)c1,-21.1%
7,Cc1ccc2c(N)c(C(=O)c3ccccc3)sc2n1,20.5%
8,Cc1ccc(-n2nc3c(=O)n(C(C)C(=O)NCc4ccc5c(c4)OCO5)nc(C)c3c2C)cc1 (stereo unspecified),32.4%
9,CCOC(=O)N1CCN(C(=O)C(=O)Nc2sc3c(c2C#N)CC(C)(C)OC3)CC1,13.5%
10,Cn1cc([N+](=O)[O-])c(C(=O)Nc2cnn(Cc3ccc(F)cc3)c2)n1,61.3% (active)
11,OCC1(CCOc2ccccc2)CCN(Cc2cn[nH]c2-c2ccccc2)CC1,12.6%
12,CC1CCCC(NC(=O)c2cc(-c3ccncc3)nc3ccccc23)C1C (stereo unspecified),-4.9%
13,COc1ccc(CNc2nc(NCc3ccc(OC)cc3)c3ncn(C4CCCC4)c3n2)cc1,60.8% (active)
14,Cc1cccc(Nc2nc3c(S(=O)(=O)c4ccccc4)nnn3c3ccccc23)c1C,77.7% (active)
15,C[C@H](NC(=O)OC(C)(C)C)c1nnc(SCC(=O)Nc2ccc(Br)cc2)o1,18.7%
16,CCc1ccc(-n2c(SCc3cc(=O)n4cc(Br)ccc4n3)nc3[nH]ncc3c2=O)cc1,41.3%
17,CCN(C(=O)COC(=O)c1c(NC(C)=O)sc(C)c1C)C1CCS(=O)(=O)C1 (stereo unspecified),13.7%
18,CCN(CC)CCN1C(=O)C2C(C(=O)Nc3ccc(Br)cc3)C3C=CC2(O3)C1C(=O)NC1CCCCC1 (stereo unspecified),-3.95%
19,COC(C[C@@H](O)C[C@H](O)[C@H](C)OCc1ccccc1)OC,-23%
20,CCOC(=O)C1=C(NC(=S)NC(=O)c2ccccc2)c2ccccc2CC1(C)C,51.4% (active)
